Common to all, as to assay type: functional
Experiment [1] concerns the target Solute carrier family 2, facilitated glucose transporter member 1 (Homo sapiens) (UniProt P11166). As to the kind of experiment: ST_JUDE_LEISH: Cytotoxicity at 2uM final concentration against transgenic Leishmania Mexicana promastigotes LmGLUT1 that are glucose transport deficient and complemented with the human glucose transporter GLUT1. Activity is measured by DNA content using SYBR green in vitro.

For experiment [2], the target named is Hexose transporter 1 (Plasmodium falciparum) (UniProt O97467). Kind of experiment: ST_JUDE_LEISH: Cytotoxicity at 2uM final concentration against transgenic Leishmania Mexicana promastigotes LmPfHT that are glucose transport deficient and complemented with the Plasmodium falciparum hexose transporter. Activity is measured by DNA content using SYBR green in vitro.

The target in experiment [3] is Glucose transporter (Leishmania mexicana) (UniProt O61059). Kind of experiment: ST_JUDE_LEISH: Cytotoxicity at 2uM final concentration against transgenic Leishmania Mexicana promastigotes LmGT2 that are glucose transport deficient and complemented with the L. Mexicana glucose transporter 2. Activity is measured by DNA content using SYBR green in vitro.

Solute carrier family 2, facilitated glucose transporter member 1 (Homo sapiens), sequence (P11166 whole entry): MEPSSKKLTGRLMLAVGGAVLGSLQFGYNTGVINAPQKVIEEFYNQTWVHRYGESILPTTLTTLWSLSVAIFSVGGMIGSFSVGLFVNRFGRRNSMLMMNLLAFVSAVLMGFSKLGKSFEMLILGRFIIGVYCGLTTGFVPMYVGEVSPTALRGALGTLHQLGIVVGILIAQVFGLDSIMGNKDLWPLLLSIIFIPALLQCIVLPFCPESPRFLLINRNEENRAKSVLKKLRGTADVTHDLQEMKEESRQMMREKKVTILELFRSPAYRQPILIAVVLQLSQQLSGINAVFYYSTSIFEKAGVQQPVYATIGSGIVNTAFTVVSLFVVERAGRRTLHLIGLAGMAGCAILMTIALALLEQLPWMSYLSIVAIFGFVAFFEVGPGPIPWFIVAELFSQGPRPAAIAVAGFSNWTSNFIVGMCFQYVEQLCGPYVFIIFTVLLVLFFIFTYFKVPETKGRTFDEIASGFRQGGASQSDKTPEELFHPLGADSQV

In the case of `Cc1cccc2nc(-c3ccc(-c4cccc(CNCc5cccc(N)c5)c4)cc3)[nH]c12`, the inhibition in experiment [1] was 2.44%; in experiment [2] it was 2.16%; in experiment [3] it was -1.02%.

Turning to `O=C(Cn1c(CCc2cccc(F)c2F)cc(=O)c2cccnc21)N(CCCn1ccnc1)Cc1ccc(-c2ccc(C(F)(F)F)cc2)cc1`, the inhibition in experiment [1] was found to be 2.11%; in experiment [2], 1.17%; in experiment [3] it was 0.71%.

For the compound `COC(=O)c1cccc(NC(=O)NC2CCN(c3ccnc(NCc4ccc(F)cc4)n3)CC2)c1`, the inhibition in experiment [1] is -2.83%; in experiment [2], -2.8%; in experiment [3], -0.54%.

`Cc1ccc(OCC2CCN(c3ncc(C(=O)NCCCN4CCCC4=O)cc3Cl)CC2)cc1`: the inhibition in experiment [1] is 1.15%; in experiment [2], -1.22%; in experiment [3], 0.72%.

Take `Cc1cc(=NN=CC=Cc2ccccc2)c2ccc(F)cc2[nH]1`: the inhibition in experiment [1] was -1.45%; in experiment [2], 2.91%; in experiment [3], -0.62%.

Take `Cc1cc(C)nc(-n2[nH]c(C)c(Cc3ccc(C(C)(C)C)cc3)c2=O)n1`: the figures for the inhibition in experiment [1], in experiment [2] and in experiment [3] were 4.87%, 5.45% and 2.9%, respectively.

For `O=C(Nc1ccc(-c2cccc(-c3nc4ccccc4[nH]3)c2)cc1)c1cnn2cccnc12`, the inhibition in experiment [1] is 7.76%; in experiment [2], 2.12%; in experiment [3], -0.16%.

As to `CCOC(=O)c1nc(-c2ccc(Cl)cc2)[nH]c1NC(=S)NCCCN1CCOCC1`, the figures for the inhibition in experiment [1], in experiment [2] and in experiment [3] were -0.48%, 1.52% and -2.41%, respectively.

Consider `CCn1ccc2c(N3CCCS3(=O)=O)cc(C(=O)N[C@@H](Cc3ccccc3)[C@H](O)CNC(C)(C)c3cccc(OC)c3)cc21`, for which the inhibition in experiment [1] turned out to be 0.43%; in experiment [2], 2.4%; in experiment [3], 1.49%.

For the compound `COc1cccc2c(NN=Cc3ccc(Cl)cc3)ccnc12`, the results for the inhibition in experiment [1], in experiment [2] and in experiment [3] were 2.42%, 2.54% and 2.21%, respectively.

`Cc1cc2c(cc1C(F)(F)F)N(C(=O)Nc1cc(OCCN(C(C)C)C(C)C)cc(C(F)(F)F)c1)CC2`: the inhibition is 10.4% in experiment [1], 9.23% in experiment [2] and 6.19% in experiment [3].

With `Cc1[nH]c(CNCCCNc2cc(=O)c3ccccc3[nH]2)c(Br)c1Br`, the inhibition in experiment [1] is 0.62%; in experiment [2], 1.85%; in experiment [3], -0.49%.

For the compound `OC(CNc1ccnc(Nc2cccc(Cl)c2)n1)c1cccc(F)c1` (stereo not drawn), the inhibition in experiment [1] is 3.71%; in experiment [2] it was 4.41%; in experiment [3] it was -3.09%.

As to `O=C(C=Cc1ccc(Cl)c(Cl)c1)NCCCCCN1CCCC(CCCNS(=O)(=O)c2cccc3cccnc23)C1` (stereo not drawn), the inhibition in experiment [1] was 5.85%; in experiment [2], 5.36%; in experiment [3] it was -0.71%.

As to `COc1ccc2nccc([C@@H](O)CN3CCC(NCC(O)Cc4ccccc4)CC3)c2c1` (stereo partly drawn), the inhibition in experiment [1] is -0.38%; in experiment [2], -3.2%; in experiment [3], 1.51%.

`O=C(Nc1ccc(-c2nc3ccccc3[nH]2)cc1)C1CCN(Cc2cccc(F)c2F)CC1`: the inhibition came to 24.2% in experiment [1], 28.4% in experiment [2] and 16% in experiment [3].

For `COc1cc(Nc2nccc(NCC(O)c3ccc(C(F)(F)F)cc3)n2)cc(OC)c1OC` (stereo not drawn), the inhibition turned out to be 1.6% in experiment [1], 2.84% in experiment [2] and 2.81% in experiment [3].

Turning to `COc1ccc(C(=O)C2CC2CN(C)CCC(O)c2ccc(Cl)c(Cl)c2)cc1` (stereo not drawn), the inhibition is 1.1% in experiment [1], 1.11% in experiment [2] and 4.55% in experiment [3].

As for `COCCN1CCC(N(CC2(O)CCN(c3ccc(C(F)(F)F)cc3)CC2)C(=O)Cn2c(SCc3cccc(F)c3F)cc(=O)c3ccccc32)CC1`, the inhibition in experiment [1] was -0.38%; in experiment [2] it was 0.65%; in experiment [3] it was 0.85%.

On to `CCCCCCCN(Cc1ccc(OC(C)(C)C(=O)OCC)cc1)C(=O)Cc1ccc(F)cc1F`, for which the inhibition came to 2.17% in experiment [1], 1.8% in experiment [2] and 2.23% in experiment [3].

Regarding `Cc1ccc(C2CCN(CCCCNC(=O)c3ccc(-c4ccc(C(F)(F)F)cc4)cc3)CC2)c(O)c1`, the inhibition in experiment [1] is -0.37%; in experiment [2], -0.08%; in experiment [3] it was -0.78%.

Consider `C=CCNS(=O)(=O)c1ccc(NC(=O)C(C)Oc2ccc([N+](=O)[O-])cc2)cc1` (stereo not drawn), for which the inhibition is 1.52% in experiment [1], 1.56% in experiment [2] and -0.8% in experiment [3].

`CS(=O)(=O)c1ccc(CNCc2ccc(-c3cccc(-c4nc5cc(F)ccc5[nH]4)c3)cc2)cc1`: the results for the inhibition in experiment [1], in experiment [2] and in experiment [3] were 3.3%, 1.83% and 2.88%, respectively.

Regarding `Brc1cc(CNCCCNc2nc3ccccc3[nH]2)sc1Br`, the inhibition in experiment [1] came out at 6.22%; in experiment [2] it was 9.1%; in experiment [3], 6.32%.

With `CN1CCN(c2nsc3ccc(-c4ccc(OCCN5CCCC5)cc4)cc23)CC1`, the inhibition in experiment [1] is 13.2%; in experiment [2], 11.4%; in experiment [3], 9.39%.

Take `COc1ccc2ncc(F)c([C@@H](O)CN3CCC(NCc4cc5c(cn4)OCCO5)CC3)c2c1`: the inhibition in experiment [1] is 2.51%; in experiment [2] it was 2.79%; in experiment [3], 3.93%.

Take `Cc1ccc(N2C(N)=NC(N)=NC2(C)C)cc1`: the inhibition in experiment [1] stood at 2.52%; in experiment [2], 2.98%; in experiment [3], 2.39%.

Turning to `CN1CCN(c2ccnc3ccc(NC(=O)Nc4ccc(-c5ccncc5)c5ccccc45)cc23)CC1`, the inhibition in experiment [1] turned out to be 3.36%; in experiment [2], 0.39%; in experiment [3] it was 5.81%.

For `Cc1cc(N2CCC(N(C)C)C2)nc(Nc2ccc(Cl)cc2)n1` (stereo not drawn), the results for the inhibition in experiment [1], in experiment [2] and in experiment [3] were 4.11%, 3.16% and 4.87%, respectively.

With `COCCCNC(=O)[C@H]1CNCCN1C(=O)c1ccccc1`, the results for the inhibition in experiment [1], in experiment [2] and in experiment [3] were 1%, 0.97% and 3.67%, respectively.

Turning to `CCCCc1ccc(Cc2cnc3nc(N)nc(N)c3c2C)cc1`, the inhibition in experiment [1] was 11.6%; in experiment [2], 23%; in experiment [3], 15.6%.

Take `CCOCc1cnc(C)nc1NCC(=O)c1c(C)[nH]c2cc(C)ccc12`: the results for the inhibition in experiment [1], in experiment [2] and in experiment [3] were -0.21%, -0.79% and -0.44%, respectively.

On to `COc1ccc(-c2cn3c(C(=O)Nc4ccccc4Cl)c(-c4ccccc4)c4c3n2CCCC4)cc1`, for which the values for the inhibition in experiment [1], in experiment [2] and in experiment [3] were 0.33%, 0.92% and -0.58%, respectively.

As for `O=C(/C=C/c1ccc(Cl)c(Cl)c1)NCCCCN1CCCN(C(=O)Nc2ccc(C(F)(F)F)cc2)CC1`, the inhibition in experiment [1] came to 3.18%; in experiment [2] it was 4.68%; in experiment [3], 1.09%.

Take `CCC(NC(=O)c1ccccc1NC(=O)c1ccc(C)cc1)C(=O)OC` (stereo not drawn): the results for the inhibition in experiment [1], in experiment [2] and in experiment [3] were -0.5%, 0.91% and 0.97%, respectively.

As to `CCn1c(-c2nonc2N)nc2c(-c3ccccc3)ncc(OCCCNCCCN3CCOCC3)c21`, the figures for the inhibition in experiment [1], in experiment [2] and in experiment [3] were 2.58%, 1.32% and 0.55%, respectively.

For `Cc1cccc2nc(-c3ccc(-c4cccc(NC(=O)Nc5ccc6c(c5)OCO6)c4)cc3)[nH]c12`, the values for the inhibition in experiment [1], in experiment [2] and in experiment [3] were 2.61%, 4.13% and 3.3%, respectively.

As to `Cc1noc(C)c1-c1ccc2c(Nc3ccc(C#N)cc3)c(C(N)=O)cnc2c1`, the results for the inhibition in experiment [1], in experiment [2] and in experiment [3] were 4.95%, 4.62% and 5%, respectively.

In the case of `O=C(N[C@H]1CCN(CCc2ccc(O[C@H]3CCNC3)c(Br)c2)C1)c1ccc(Cl)c(Cl)c1`, the inhibition in experiment [1] came to 0.91%; in experiment [2], 3%; in experiment [3] it was 1.43%.

Regarding `Cc1cc(N[C@@H](Cc2ccccc2)C(=O)Nc2ccccc2)nc(NCCc2ccccn2)n1`, the inhibition turned out to be 4.62% in experiment [1], 4.95% in experiment [2] and 3.53% in experiment [3].

Regarding `Clc1ccc(-c2ccc(C=NNc3nc(=Nc4ccccc4)[nH]c(=Nc4ccccc4)[nH]3)o2)cc1Cl`, the figures for the inhibition in experiment [1], in experiment [2] and in experiment [3] were -3.26%, -1.12% and 7.88%, respectively.

With `Cc1ccc2cc(NC(=O)c3cccc(C(=O)Nc4ccc5nc(C)ccc5c4)n3)ccc2n1`, the inhibition was found to be 15.1% in experiment [1], 12.2% in experiment [2] and 11.6% in experiment [3].

With `COc1c(CCNCCCCNCCc2cc(Cl)c3ccccc3c2OC)cc(Cl)c2ccccc12`, the values for the inhibition in experiment [1], in experiment [2] and in experiment [3] were 102%, 100% and 105%, respectively.

As for `CCCC(C)Nc1nc(C)cc(N[C@@H](CC(C)C)C(=O)NCc2ccc(C)cc2)n1` (stereo partly drawn), the figures for the inhibition in experiment [1], in experiment [2] and in experiment [3] were 3.04%, 4.01% and 0.38%, respectively.

Turning to `CN(c1ccccc1C(=O)Nc1cc(Cl)ccc1Oc1ccccc1)S(=O)(=O)c1ccccc1`, the inhibition in experiment [1] came to 5.06%; in experiment [2], 4.53%; in experiment [3] it was 3.66%.

On to `O=C(Cn1c(CCc2cccc(F)c2F)nc(=O)c2ccccc21)N(CCN1CCCCC1)Cc1ccc(-c2ccc(C(F)(F)F)cc2)cc1`, for which the inhibition in experiment [1] is 6.02%; in experiment [2] it was 4.32%; in experiment [3], 4.32%.

`CCCc1cc(Cc2cnc(N)nc2N)ccc1OCCCCCC(=O)OCC`: the inhibition in experiment [1] was 1.31%; in experiment [2] it was -1.27%; in experiment [3] it was -2.01%.

In the case of `CCNc1cc(C)nc(Nc2ccc(NC(=O)c3ccccc3)cc2)n1`, the inhibition was determined as 6.94% in experiment [1], 4.8% in experiment [2] and 3.79% in experiment [3].

As to `CN(C)c1ccc(C=CC(=O)NC(=O)c2ccccc2O)cc1`, the inhibition turned out to be 3.19% in experiment [1], 2.19% in experiment [2] and 1.56% in experiment [3].

For `COc1ccc(-c2cc(C(=O)Nc3ccc(CCCN(C)Cc4ccc(OC)c(OC)c4)cc3)c3ccccc3n2)cc1`, the inhibition in experiment [1] came out at 13.6%; in experiment [2], 2.41%; in experiment [3] it was 1.44%.

On to `COc1cccc(-c2csc(C(=O)NCC3CCN(Cc4ccc(C(C)(C)C)cc4)C3)c2)c1` (stereo not drawn), for which the inhibition in experiment [1] was 3.1%; in experiment [2] it was -1.27%; in experiment [3], 2.46%.
